# Measurements: PubChem BioAssay AID720561 (Broad Institute, 2013)
# Results with a measured potency or affinity are listed apart. Values without a mark were called inactive. The rule behind the calls is not given here.
# Assay: suppression of HIF-dependent reporter luminescence – cell-based, dry powder samples, 2158-07, ARNT-TACC3 inhibitor project, dose response (AID 720561)
# Details: HIF luciferase reporter cells; series mostly up to 50 µM; activity change, negative = inhibition: at the top concentration
row,SMILES,"activity change, negative = inhibition"
1,Cc1c(C(=O)N(C)C)sc2nc(-c3ccccn3)[nH]c(=O)c12,76.3%
2,O=C(CSc1ccc(-c2ccccn2)nn1)NC1CCCCC1,118% [at 26 µM]
3,O=C(CSc1ccc(-c2ccccn2)nn1)Nc1ccccc1,226%
4,FC(F)(F)c1cc(-c2nn[nH]n2)cc(C(F)(F)F)c1,-1.41%
5,CC1CCN(S(=O)(=O)c2ccc(C(=O)Nc3nnc(-c4ccno4)o3)cc2)CC1,-3.2%
6,CC1CCN(S(=O)(=O)c2ccc(C(=O)Nc3nnc(-c4ccccn4)o3)cc2)CC1,0.208%
7,C=CC1=C(C(=O)O)N2C(=O)[C@@H](NC(=O)/C(=N\O)c3csc(N)n3)[C@H]2SC1 (stereo in doubt),-6.02%
8,Cc1ccc(C(=O)Nc2nc(-c3ccccn3)cs2)cc1S(=O)(=O)N1CCOCC1,128% [at 26 µM]
9,O=C(CSc1ccc(-c2ccccn2)nn1)N1CCCC1,118%
